Test results reported in PubChem BioAssay (Tox21).
Records with an inconclusive call do not appear. Active and inactive are the calls of the source. Unless noted, calls follow the shape of the full dose curve.

How the values were obtained:
[1] = qHTS assay to identify small molecule agonists of the peroxisome proliferator-activated receptor delta (PPARd) signaling pathway - cell viability counter screen (AID 743211; active = well fitted curve in the direction sought with a large enough effect in the repeat runs; an effect the other way counts as inactive or inconclusive; also: nearly all actives have a fitted effect of over 55% in size)
Outline: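 PPARd-bla HEK293H cells (UAS-beta-lactamase reporter) were treated with compounds for 17 h at 37 C. Viability was then read in the same wells by CellTiter-Glo luminescence after 30 min at room temperature.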

[2] = molecular target: Peroxisome proliferator-activated receptor delta (Homo sapiens) (UniProt Q03181); assay: qHTS assay to identify small molecule agonists of the peroxisome proliferator-activated receptor delta (PPARd) signaling pathway (AID 743212)
Peroxisome proliferator-activated receptor delta (Homo sapiens), sequence (Q03181 whole entry, looked up): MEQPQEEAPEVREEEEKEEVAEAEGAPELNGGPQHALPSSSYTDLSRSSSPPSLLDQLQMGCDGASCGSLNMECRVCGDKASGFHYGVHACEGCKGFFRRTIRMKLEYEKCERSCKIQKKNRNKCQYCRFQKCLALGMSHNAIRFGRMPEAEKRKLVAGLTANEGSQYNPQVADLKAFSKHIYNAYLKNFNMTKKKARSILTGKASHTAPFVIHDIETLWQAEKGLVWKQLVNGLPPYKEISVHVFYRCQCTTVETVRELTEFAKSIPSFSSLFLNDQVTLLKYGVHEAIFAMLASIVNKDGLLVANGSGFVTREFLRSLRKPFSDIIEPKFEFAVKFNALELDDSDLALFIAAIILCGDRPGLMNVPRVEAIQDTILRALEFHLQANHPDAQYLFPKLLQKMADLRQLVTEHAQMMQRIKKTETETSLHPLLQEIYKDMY
Outline: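 Read-out: beta-lactamase FRET fluorescence after 2 h room-temperature incubation with LiveBLAzer B/G substrate. Cells were HEK293H carrying a UAS-bla reporter for PPARd, treated at 37 C with DMSO-dissolved compounds.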

[3] = qHTS assay to identify small molecule antagonists of the peroxisome proliferator-activated receptor delta (PPARd) signaling pathway - cell viability counter screen (AID 743213; active = well fitted curve in the direction sought with a large enough effect in the repeat runs; an effect the other way counts as inactive or inconclusive; also: nearly all actives have a fitted effect of over 50% in size)
Outline: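 Luminescence from CellTiter-Glo, added after the bla read and incubated 30 min at room temperature, gives viability of HEK293H PPARd-bla cells exposed to compounds for 17 h at 37 C with 300 nM L165041.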

[4] = molecular target: Peroxisome proliferator-activated receptor delta (Homo sapiens) (UniProt Q03181); assay: qHTS assay to identify small molecule antagonists of the peroxisome proliferator-activated receptor delta (PPARd) signaling pathway (AID 743215; active = well fitted inhibition curve with a large enough effect in the signal ratio in the repeat runs, not every such curve was filed as active; the % refers to the signal ratio;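 also: cells stimulated with agonist L165041 at 300 nM final during compound exposure; series mostly up to about 62 µM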)
Outline: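 HEK293H GeneBLAzer PPARd UAS-bla reporter cells; cpd + L165041 300 nM final, 17 h 37 C; LiveBLAzer B/G FRET substrate 2 h RT; fluorescence intensity read-out. Antagonist mode.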

[5] = molecular target: Bile acid receptor (Homo sapiens) (UniProt Q96RI1); assay: qHTS assay to identify small molecule antagonists of the farnesoid-X-receptor (FXR) signaling pathway (AID 743217; active = well fitted inhibition curve with a large enough effect in the signal ratio in the repeat runs, not every such curve was filed as active; the % refers to the signal ratio)
Bile acid receptor (Homo sapiens), sequence (Q96RI1 whole entry, looked up): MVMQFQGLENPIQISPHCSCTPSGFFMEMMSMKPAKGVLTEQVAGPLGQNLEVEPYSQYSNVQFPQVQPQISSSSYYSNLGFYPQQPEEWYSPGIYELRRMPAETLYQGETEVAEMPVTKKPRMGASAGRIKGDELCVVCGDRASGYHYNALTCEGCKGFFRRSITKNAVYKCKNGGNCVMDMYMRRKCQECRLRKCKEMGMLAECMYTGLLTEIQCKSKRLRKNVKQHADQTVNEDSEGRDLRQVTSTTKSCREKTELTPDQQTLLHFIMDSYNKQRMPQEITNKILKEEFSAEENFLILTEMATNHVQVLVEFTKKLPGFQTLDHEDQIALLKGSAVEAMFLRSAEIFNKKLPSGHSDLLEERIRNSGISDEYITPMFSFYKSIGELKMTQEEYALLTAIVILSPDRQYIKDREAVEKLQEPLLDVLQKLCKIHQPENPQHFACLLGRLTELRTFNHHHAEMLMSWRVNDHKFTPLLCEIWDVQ
Outline: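 Read-out: beta-lactamase FRET fluorescence (LiveBLAzer B/G substrate, 2 h, room temperature) in GeneBLAzer FXR-UAS-bla HEK 293T cells. Compounds were co-dosed with 50 uM chenodeoxycholic acid (final) and incubated 16 h at 37 °C.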

[6] = qHTS assay to identify small molecule agonists of the farnesoid-X-receptor (FXR) signaling pathway - cell viability counter screen (AID 743218; active = well fitted curve in the direction sought with a large enough effect in the repeat runs; an effect the other way counts as inactive or inconclusive; also: nearly all actives have a fitted effect of over 45% in size)
Outline: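 Luminescence from CellTiter-Glo, read after 30 min at RT, reports viability of GeneBLAzer FXR-UAS-bla HEK 293T cells treated 16 h with compounds in the wells used for the beta-lactamase reporter.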

[7] = molecular target: Bile acid receptor (Homo sapiens) (UniProt Q96RI1); assay: qHTS assay to identify small molecule agonists of the farnesoid-X-receptor (FXR) signaling pathway (AID 743220; active = well fitted activation curve with a large enough effect in the signal ratio in the repeat runs, not every such curve was filed as active; the % refers to the signal ratio)
Outline: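 FXR-UAS-bla HEK 293T cells carrying a UAS-driven beta-lactamase reporter were plated for 5 h at 37C/5% CO2, then exposed to DMSO-dissolved Tox21 10K compounds for 16 h at 37C. A LiveBLAzer B/G FRET substrate was loaded for 2 h at room temperature before fluorescence reading.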

[8] = qHTS assay to identify small molecule antagonists of the farnesoid-X-receptor (FXR) signaling pathway - cell viability counter screen (AID 743221; active = well fitted cell-killing curve with a large enough effect in the repeat runs, not every such curve was filed as active; also: nearly all actives have a fitted effect of over 50% in size)
Outline: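 FXR-UAS-bla HEK 293T cells were treated with test compounds plus chenodeoxycholic acid (50 uM final) for 16 h at 37 C. Cell viability in the same wells was then read as CellTiter-Glo luminescence after 30 min at room temperature.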

[9] = molecular target: Vitamin D3 receptor (Homo sapiens) (UniProt P11473); assay: qHTS assay to identify small molecule agonists of the vitamin D receptor (VDR) signaling pathway (AID 743222)
Vitamin D3 receptor (Homo sapiens), sequence (P11473 whole entry, looked up): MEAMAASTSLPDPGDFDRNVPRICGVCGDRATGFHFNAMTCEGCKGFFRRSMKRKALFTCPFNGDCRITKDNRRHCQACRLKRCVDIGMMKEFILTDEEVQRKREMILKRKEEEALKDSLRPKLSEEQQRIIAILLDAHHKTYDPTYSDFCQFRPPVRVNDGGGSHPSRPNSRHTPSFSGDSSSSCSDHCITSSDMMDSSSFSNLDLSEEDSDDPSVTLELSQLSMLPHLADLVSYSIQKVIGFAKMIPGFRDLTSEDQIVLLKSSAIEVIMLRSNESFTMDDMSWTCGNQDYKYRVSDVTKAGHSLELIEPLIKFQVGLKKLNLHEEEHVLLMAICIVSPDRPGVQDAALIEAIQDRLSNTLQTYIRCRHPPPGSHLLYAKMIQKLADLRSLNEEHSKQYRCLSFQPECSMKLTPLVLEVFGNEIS
Outline: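 Beta-lactamase reporter readout (LiveBLAzer B/G FRET, 2 h RT) in VDR-bla cells after 16 h compound treatment at 37C, 5% CO2; cells pre-incubated 4 h before pin transfer of DMSO solutions.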

[10] = molecular target: Vitamin D3 receptor (Homo sapiens) (UniProt P11473); assay: qHTS assay to identify small molecule antagonists of the vitamin D receptor (VDR) signaling pathway (AID 743223; active = well fitted inhibition curve with a large enough effect in the signal ratio in the repeat runs, not every such curve was filed as active; the % refers to the signal ratio)
Outline: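 VDR-bla cells were plated, incubated 4 h at 37C, then given compound and 1alpha,25-dihydroxyvitamin D3 (3 nM final). After 16 h at 37C, LiveBLAzer B/G FRET substrate was added for 2 h at room temperature and fluorescence read.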

[11] = qHTS assay to identify small molecule agonists of the vitamin D receptor (VDR) signaling pathway - cell viability counter screen (AID 743224; active = well fitted curve in the direction sought with a large enough effect in the repeat runs; an effect the other way counts as inactive or inconclusive; also: series mostly up to about 63 µM; nearly all actives have a fitted effect of over 50% in size)
Outline: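 Cytotoxicity counter screen: VDR-bla cells, 16 h compound exposure at 37C, 5% CO2; CellTiter-Glo luminescence, 30 min RT, same wells as bla read.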

[12] = qHTS assay to identify small molecule agonists of the NFkB signaling pathway - cell viability counter screen (AID 1159515); also: series mostly up to about 61 µM; nearly all actives have a fitted effect of over 55% in size
Outline: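 ME-180 NFkB-bla cells, 2,000/well; overnight attach; compound 5 hr, 37 C/5% CO2; LiveBLAzer substrate 1.5 hr RT; then CellTiter-Glo in same wells, 30 min RT, luminescence read.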

[13] = qHTS assay to identify small molecule agonists of the endoplasmic reticulum stress response signaling pathway (AID 1159516; active = well fitted activation curve with a large enough effect in the signal ratio in the repeat runs, not every such curve was filed as active; the % refers to the signal ratio)
Outline: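 HeLa ESRE-bla reporter line; cpd 5 h, 37 C/5% CO2; LiveBLAzer B/G FRET substrate 2 h RT; ex 405, em 460/530 nm.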

[14] = qHTS assay to identify small molecule agonists of the endoplasmic reticulum stress response signaling pathway - cell viability counter screen (AID 1159517);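 also: HeLa cells carrying an ER stress response element beta-lactamase reporter; series mostly up to about 61 µM; nearly all actives have a fitted effect of over 50% in size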
Outline: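 Steps: seed 1,500 ESRE-bla HeLa cells per well; incubate overnight at 37 C, 5% CO2; add compounds in DMSO for 5 hr; run FRET substrate 2 hr RT; add CellTiter-Glo, wait 30 min, read luminescence.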

[15] = qHTS assay to identify small molecule antagonists of the retinoid-related orphan receptor gamma (ROR-gamma) signaling pathway - cell viability counter screen (AID 1159520; active = well fitted curve in the direction sought with a large enough effect in the repeat runs; an effect the other way counts as inactive or inconclusive; also: nearly all actives have a fitted effect of over 50% in size)
Outline: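 Tet-on ROR gamma CHO cells were given compounds for 2 hr, then doxycycline hyclate at 1 uM final, and incubated 16 hr at 37 C. Viability was measured as ATP content by CellTiter-Glo luminescence.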

[16] = molecular target: Nuclear receptor ROR-gamma (Homo sapiens) (UniProt P51449); assay: qHTS assay to identify small molecule antagonists of the retinoid-related orphan receptor gamma (ROR-gamma) signaling pathway (AID 1159521; active = well fitted curve in the direction sought with a large enough effect in the repeat runs; an effect the other way counts as inactive or inconclusive)
Outline: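 Tet-on RORγ CHO cells carrying a ROR response element–luciferase reporter were pretreated with compounds for 2 h, then induced with 1 uM (final) doxycycline hyclate for 16 h at 37 C. Antagonism was read as decreased ONE-Glo luminescence.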

[17] = qHTS assay to identify small molecule agonists of the AP-1 signaling pathway - cell viability counter screen (AID 1159525); also: nearly all actives have a fitted effect of over 55% in size
Outline: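 Same-well cytotoxicity counter screen of the Tox21 10K library in ME-180 cells. The readout is ATP-dependent luminescence after 5 h compound treatment. Data are normalised to DMSO and tetra n-octyl ammonium bromide controls.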

[18] = qHTS assay to identify small molecule agonists of the AP-1 signaling pathway (AID 1159526)
[19] = molecular target: Retinoic acid receptor RXR-alpha (Homo sapiens) (UniProt P19793); assay: qHTS assay to identify small molecule agonists of the RXR signaling pathway (AID 1159527); also: nearly all actives have a fitted effect of over 35% in size
Retinoic acid receptor RXR-alpha (Homo sapiens), sequence (P19793 whole entry, looked up): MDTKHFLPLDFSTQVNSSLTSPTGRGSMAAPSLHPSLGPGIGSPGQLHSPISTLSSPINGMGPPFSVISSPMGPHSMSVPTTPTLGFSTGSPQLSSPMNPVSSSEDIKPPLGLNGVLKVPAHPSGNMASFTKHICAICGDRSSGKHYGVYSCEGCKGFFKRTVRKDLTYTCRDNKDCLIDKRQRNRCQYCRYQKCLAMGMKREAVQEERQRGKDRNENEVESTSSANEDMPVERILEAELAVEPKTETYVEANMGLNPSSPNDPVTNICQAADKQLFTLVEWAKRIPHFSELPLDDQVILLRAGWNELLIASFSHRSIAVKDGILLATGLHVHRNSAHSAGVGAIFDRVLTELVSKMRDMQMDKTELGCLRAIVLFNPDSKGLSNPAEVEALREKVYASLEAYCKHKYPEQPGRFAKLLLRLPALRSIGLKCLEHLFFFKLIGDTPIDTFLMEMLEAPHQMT
Outline: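 GeneBLAzer RXR-alpha-UAS-bla HEK 293T cells in medium with 2% charcoal-stripped FBS, pre-incubated 5 hr at 37 C, then exposed to compounds 16 hr. Beta-lactamase reporter read by FRET substrate, 2 hr room temperature, 460/530 nm emission.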

[20] = qHTS assay to identify small molecule antagonists of the vitamin D receptor (VDR) signaling pathway - cell viability counter screen (AID 743225; active = well fitted curve in the direction sought with a large enough effect in the repeat runs; an effect the other way counts as inactive or inconclusive; also: nearly all actives have a fitted effect of over 50% in size)
Outline: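 VDR-bla HEK 293T cells, 4 h pre-incubation at 37C, then compound plus 1-alpha,25-dihydroxyvitamin D3 (3 nM final) for 16 h. After the beta-lactamase FRET read, CellTiter-Glo was added to the same wells; luminescence after 30 min at room temperature.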

Measured: Potency

CCCCC(CC)COC(=O)c1c(Br)c(Br)c(Br)c(Br)c1C(=O)OCC(CC)CCCC (stereo unspecified)
not listed: [20]
inactive: all other assays above

CC(C)(C)NCC(O)c1cc(Cl)c(N)c(C(F)(F)F)c1 (stereo unspecified)
not listed: [5] | [7]
inactive: all other assays above

C[C@H](N)[C@H](O)c1ccc(O)c(O)c1
not listed: [3] | [5] | [7] | [9] | [10] | [20]
inactive: all other assays above

O=C(O)C(O)C(O)C(=O)O (stereo unspecified)
not listed: [4] | [9] | [10] | [20]
inactive: all other assays above

C[N+](C)(C)CC1CO1 (stereo unspecified)
not listed: [5] | [7] | [8] | [9] | [10] | [11]
inactive: all other assays above

CC(Cl)C(=O)O (stereo unspecified)
inactive: [1] | [9] | [11] | [12] | [13] | [14] | [15] | [16] | [17] | [18] | [19]

CCCCC#N
not listed: [5] | [7] | [9] | [10]
inactive: all other assays above

CCC(C)(C)O
not listed: [5] | [7]
inactive: all other assays above
